Data as given in PubChem BioAssay AID488969 (Vanderbilt High Throughput Screening Facility, 2010).
Whole data set: some 110,000 compounds, median “z-score” near -0.1, cut for the highest 2% near 2. The list comes from a sample in which the highest values are over-represented; it also holds similar structures and randomly drawn compounds. Calls of active or inactive are those of the source.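 Rule for the calls: active = z-score in the third read window above 3 or below -3; inactive = the rest.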

These molecules were tested against Metabotropic glutamate receptor 8 (Rattus norvegicus) (UniProt P70579) (assay: mGluR8 Gi/Go-coupled signaling modulation – cell-based, rat, thallium flux, HTS, primary screen (AID 488969)). Conditions: HEK293 rat mGluR8, GIRK (G protein-gated inwardly rectifying potassium channel) thallium flux, FluoZin2; at 10 µM; stronger effect = higher value; submaximal glutamate (EC20) added with thallium.
Chain of Metabotropic glutamate receptor 8 (Rattus norvegicus) (P70579 whole entry, looked up): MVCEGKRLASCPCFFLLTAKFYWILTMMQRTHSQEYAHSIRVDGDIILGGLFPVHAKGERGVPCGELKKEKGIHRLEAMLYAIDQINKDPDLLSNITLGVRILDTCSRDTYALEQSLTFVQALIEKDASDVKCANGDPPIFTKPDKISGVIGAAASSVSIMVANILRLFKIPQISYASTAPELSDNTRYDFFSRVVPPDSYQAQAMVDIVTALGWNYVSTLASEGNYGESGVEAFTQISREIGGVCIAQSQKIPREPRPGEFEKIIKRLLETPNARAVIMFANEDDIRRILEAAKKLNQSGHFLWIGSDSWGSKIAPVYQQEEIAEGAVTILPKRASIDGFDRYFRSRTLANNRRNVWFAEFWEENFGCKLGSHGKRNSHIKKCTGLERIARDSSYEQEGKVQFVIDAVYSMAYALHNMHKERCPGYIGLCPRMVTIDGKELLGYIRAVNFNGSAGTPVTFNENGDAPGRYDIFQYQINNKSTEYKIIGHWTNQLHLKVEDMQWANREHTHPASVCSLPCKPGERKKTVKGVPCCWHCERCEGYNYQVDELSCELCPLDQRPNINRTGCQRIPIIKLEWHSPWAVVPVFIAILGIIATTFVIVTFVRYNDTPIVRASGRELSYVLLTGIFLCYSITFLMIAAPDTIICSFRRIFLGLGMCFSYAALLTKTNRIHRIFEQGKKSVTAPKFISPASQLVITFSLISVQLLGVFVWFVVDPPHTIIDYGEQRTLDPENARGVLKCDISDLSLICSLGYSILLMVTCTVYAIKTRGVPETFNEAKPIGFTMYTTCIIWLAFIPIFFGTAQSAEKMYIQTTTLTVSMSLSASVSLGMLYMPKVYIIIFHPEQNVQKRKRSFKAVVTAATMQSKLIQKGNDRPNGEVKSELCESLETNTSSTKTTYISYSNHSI
In the case of CCOC(=O)c1c(NC(=O)OC)sc2c1CCC2, the z-score is reported as 0.00121. Work on CCOC(=O)CC(=O)CSc1nc2cc(C)ccc2cc1C yielded a z-score of 0.9. With COC(=O)Cc1c(C)nc2nc(-c3ccc(OC)cc3)[nH]n2c1=O the z-score was -0.0668. For Cc1c2cccn2cc[n+]1C, the z-score was -0.16. COC(=O)C1CCN(C(=O)COc2cc3sc(C)nc3c3sccc23)CC1 gave a z-score of -1.34. For COC(=O)c1cc(OC)c(OC)cc1NC(=O)Nc1ccc(OC)cc1, the z-score was -0.0386. For CC(C)[C@H](NC(=O)NCCc1ccc(Cl)cc1)C(=O)O, the z-score was 0.54. Work on O=C(CSc1cn(Cc2ccccc2)c2ccccc12)Nc1nccs1 yielded a z-score of -0.121. For CCCCn1c(Nc2ccccc2)nc2ccccc21, the z-score was 0.15. COc1cc2c(C(=O)NCc3ccc4c(c3)OCO4)cn(C)c(=O)c2cc1OC was tested, and the z-score was -0.397. For O=C(/C=C/c1ccccc1)/C=C/c1ccccc1, the z-score was -0.389. With CCOC(=O)C(NC(=O)CC)(N1CCc2ccccc2C1)C(F)(F)F (stereo not drawn) the z-score was -0.138. With O=C(NC(=S)NC1CCCCCC1)c1cncc(Br)c1 the z-score was 6.87 (active). O=C(Cn1nnc(-c2ccccc2)n1)Nc1ccc2c(c1)OCO2 showed a z-score of 0.199. With Cn1c(=O)cc(OCCCC(=O)Nc2ccccn2)c2ccccc21 the z-score was -0.243. C=CCC(NCc1ccccc1)c1ccco1 (stereo not drawn) was tested, and the z-score was 2.42. COc1ccccc1-c1nc2cc3ccccc3cc2nc1-c1ccccc1OC gave a z-score of -0.377. Work on COc1cc(Cn2ccnc2)c(OC)cc1Cn1ccnc1 yielded a z-score of -0.198. In the case of CCCCn1c(SCC(=O)NCc2ccco2)nc2ccccc2c1=O, the z-score is reported as 6.36 (active). For Cc1ccc(-n2cc[nH]c2=S)cc1C, the z-score was 1.42. Cc1cccc(NC(=S)NCC23C=CC(O2)C2C(=O)N(c4ccc(Cl)cc4)C(=O)C23)c1 (stereo not drawn) gave a z-score of -0.343. Work on Cc1ccc(NC(=O)N2CCC(C(=O)NCc3ccc(F)cc3)CC2)cc1 yielded a z-score of 2.21. Molecule CC(C)CCn1c(Oc2ccccc2Cl)nc2c1c(=O)n(C)c(=O)n2C has a z-score of -0.1. Cc1ccccc1C(=O)NC(C(=O)Nc1nc2c(s1)CCCC2)C(C)C (stereo not drawn) gave a z-score of -0.323. With Cc1cc(C)cc(C(=O)n2cnnc2N)c1 the z-score was -0.0618. Cc1ccc(NC(=O)c2cc(S(=O)(=O)c3ccccc3)ccc2Cl)cc1 gave a z-score of -0.0678. Cn1c(C(C(=O)NCC2CCCO2)N(C(=O)Cn2nnc3ccccc32)C2CCCCC2)nc2ccccc21 (stereo not drawn) showed a z-score of -0.0111. Work on Cc1csc(N(C(=O)c2ccc(S(=O)(=O)N(C)C)cc2)c2ccccc2)n1 yielded a z-score of 0.4. For c1ccc(-c2ccccc2-c2nc(-c3ccncc3)no2)cc1, the z-score was -0.475. In the case of COc1ccc(-c2nc(N)n(C(=O)c3ccc(C)cc3)n2)cc1, the z-score is reported as 0.106. Cc1cccc(-n2c(C)nc3cc(C(=O)NCc4ccc5c(c4)OCO5)ccc32)c1 gave a z-score of 0.471. With COc1ccc(S(=O)(=O)NNC(=O)c2cc3c4ccccc4n(C)c3s2)cc1 the z-score was -0.127. Cn1c(SCc2nc(-c3ccc(Cl)cc3)no2)nnc1-c1ccco1 showed a z-score of 0.0893. Molecule Cc1ccc(S(=O)(=O)/N=S(/C)c2ccccc2)cc1 (stereo not drawn) has a z-score of 0.693. For COc1ccc(C2C(C(=O)c3ccco3)=C(O)C(=O)N2CCOCCO)cc1OC (stereo not drawn), the z-score was -0.0423. Work on COc1ccc(/C=N\N=C2/SC(CC(=O)O)C(=O)N2c2ccc(O)cc2)cc1OC (stereo not drawn) yielded a z-score of -0.0449. O=C(Nc1ccccc1N1CCOCC1)c1cccs1 gave a z-score of 0.511. CC(C)CN1C(=O)NC(NC(=O)c2ccco2)(C(F)(F)F)C1=O (stereo not drawn) was tested, and the z-score was 0.0372. CCC(C)NC(=O)Cn1c(COc2ccc(Cl)cc2Cl)nc2ccccc21 (stereo not drawn) was tested, and the z-score was -2.32. CCn1c(NC(=O)C2CCCCC2)nc2ccccc21 gave a z-score of 0.0465. With O=C(NC(=S)N1CCN(c2ccc(F)cc2)CC1)C12CC3CC(CC(C3)C1)C2 the z-score was 2.89. CCCOC(=O)c1ccc(NC(=O)c2ccoc2C)cc1 gave a z-score of 2.24. Molecule COc1ccc2sc3ccccc3c(=O)c2c1 has a z-score of -0.213. For CCOC(=O)c1ccc(COC(=O)c2nonc2N)cc1, the z-score was -0.0847. In the case of O=C1C2C3C=CC(CC3)C2C(=O)N1/N=C/c1ccccc1O (stereo not drawn), the z-score is reported as -0.187. CCN(CC)S(=O)(=O)c1ccc(NC(=O)c2cc(C(=O)OC)cc([N+](=O)[O-])c2)cc1 showed a z-score of -0.729. With FC(F)(F)c1ccc(Cl)c(NC(=S)N/N=C/c2ccccc2C(F)(F)F)c1 the z-score was 1.14. For O=c1c2c3c(sc2nc2n1CCCC2)CCCC3, the z-score was -0.196. Work on CN(C(=O)CSc1nc2ccccc2n1CCc1ccccc1)C1CCS(=O)(=O)C1 (stereo not drawn) yielded a z-score of 0.483. Molecule CCOCC(=O)Nc1nnc(Cc2ccc(OC)cc2)s1 has a z-score of -0.115. With CCN(CC)CCn1c(NC(=O)c2ccc(Cl)cc2)nc2ccccc21 the z-score was 4.18 (active). Work on COC(=O)Cn1c(=NC(=O)c2ccc(OC)cc2)sc2cc(OC)ccc21 yielded a z-score of -0.189. In the case of N#Cc1c(N2CCN(C(=O)c3ccccc3Cl)CC2)nc(-c2ccccc2)c2c1CCCC2, the z-score is reported as -0.453. Work on O=C(O)c1ccc(CNCc2c(Cl)cccc2Cl)cc1 yielded a z-score of 0.0291. For CCOc1cc(/C=N/NC(=O)CNc2cccc(C)c2)ccc1OC(=O)c1ccccc1, the z-score was 5.52 (active). Molecule CC(C)(Oc1ccc(Cl)cc1)C(=O)NCc1ccncc1 has a z-score of 0.181. In the case of Cc1ccc2oc(-c3ccc(C)c(NC(=S)NC(=O)c4cccs4)c3)nc2c1, the z-score is reported as 0.703. With O=C(CSc1nnc(-c2ccccn2)n1Cc1ccco1)c1ccccc1 the z-score was 1.88. COc1ccc(S(=O)(=O)N(CCc2ccccc2)CC(=O)O)cc1Cl showed a z-score of -0.104. With CCOC(=O)Nc1ccc([N+](=O)[O-])cc1C the z-score was 0.0184. For CN(C)C=NC(=O)c1ccc([N+](=O)[O-])c(CS(=O)(=O)c2ccc(Cl)cc2)c1, the z-score was -0.0395. With CNC(=S)N/N=C/c1ccc2c(c1)OCCO2 the z-score was 0.205. Cc1ccc(C)c(NC(=S)NNC(=O)c2cc3c(s2)CCC(C)C3)c1 (stereo not drawn) was tested, and the z-score was 10.3 (active). Cc1cccc(N=C2NC(=O)/C(=C/C=C/c3ccco3)S2)c1C was tested, and the z-score was 3 (active). With COCc1cc(C)nc2sc(C(=O)N3CCCCC3)c(N)c12 the z-score was 0.33. For COC(=O)c1c(NS(=O)(=O)c2cccs2)sc2c1CCCC2, the z-score was 6.32 (active). O=C(CN1CCOCCOCCOCCOCC1)Nc1ccccc1 gave a z-score of 0.356. In the case of CCOc1ccc(-c2nc(-c3ccc(OC)c(OC)c3)no2)cc1OCC, the z-score is reported as 4.75 (active). For CCCCn1c(N)c(C(=S)NC(=O)CC(C)(C)C)c(=O)n(C)c1=O, the z-score was 9.54 (active). With CS(=O)(=O)N(CC(=O)NCCSc1ccccc1)c1ccc2c(c1)OCO2 the z-score was 1.46. Molecule COC(=O)C(Cc1ccc(O)cc1)NC(=O)CCC(=O)Nc1ccc(S(N)(=O)=O)cc1 (stereo not drawn) has a z-score of -0.14. Work on Cc1nc2sccn2c(=O)c1Cl yielded a z-score of 0.324. In the case of COC(=O)C1=C(C)OC(N)=C(C#N)C1c1ccccc1 (stereo not drawn), the z-score is reported as -0.92.
